# Source: PubChem
# HT1080NT lethal: kills 2HG-producing HT-1080-NT fibrosarcoma cells | hit rate 1.6% among 360,000 | HT-1080-NT fibrosarcoma viability, CellTiter-Glo ATP luminescence, 48 h | Potency, µM (doses to about 46.1 µM), without a hit: top-dose activity, negative = less viability, usual class: cytotoxic;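 note: NT is the 2HG producing partner of a matched IDH1 knockdown line; potency is the fitted concentration of half-maximal effect; 0% = DMSO-treated cells and -100% = media-only wells without cells; nearly all actives have a fitted effect of over 55% in size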
#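 Compounds were tested in concentration-response format on HT-1080-NT cells for 48 hours at 37 degrees C. Cell viability came from CellTiter-Glo luminescence; curves were classified by r2, response magnitude and activity.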
# DT40 TDP1 CPT: DT40-hTDP1 cell growth loss with CPT; chicken DT40 Tdp1-/-;hTDP1 cells + 20 nM CPT, ATP luminescence, 48 h; Potency, µM (top dose mostly 46.2 µM), inactives show at the highest dose activity change, negative = growth inhibition, hits mostly inhibitors; hit rate 12% among 420,000; AID 686979; note: potency is the fitted concentration of half-maximal effect; nearly all actives have a fitted effect of over 55% in size
#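 Chicken DT40 Tdp1-/- cells complemented with human TDP1, 400 cells/well, exposed to compounds plus 20 nM camptothecin for at least 48 h at 37 C; viability read as ATP content by CellTiter-Glo luminescence.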
# HT1080 IDH1KD tx: toxicity to HT-1080 IDH1 knockdown cells (counter line) | HT-1080 IDH1 knockdown viability, ATP luminescence, 48 h | Potency, µM (highest dose often 46.1 µM), without a hit: top-dose activity, negative = toxicity, hits mostly cytotoxic | hit rate 2% among 360,000 | AID 686971;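 note: potency is the fitted concentration of half-maximal effect; 0% = DMSO wells and -100% = cell-free medium wells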
#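 % activity derives from luminescence (CellTiter-Glo), normalised to DMSO and no-cell wells. HT-1080-IDH1KD cells, 750/well, had 48 h compound exposure at 37 °C.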
# DT40 TDP1 no CPT: qHTS for Inhibitors of human tyrosyl-DNA phosphodiesterase 1 (TDP1): qHTS in cells in absence of CPT; DT40 Tdp1-/- hTDP1 cells, no CPT, ATP luminescence, 48 h; Potency, µM (doses to about 46.2 µM), inactives show at the highest dose activity change, negative = growth inhibition, most hits filed as inhibitors; hit rate 15% among 420,000; AID 686978, 2013; note: potency is the fitted concentration of half-maximal effect; nearly all actives have a fitted effect of over 55% in size
#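 Compound effects on proliferation are scored in DT40 Tdp1-/-;hTDP1 cells in the absence of CPT. ATP levels (CellTiter-Glo luminescence) are recorded after a ≥48 hr, 37 °C incubation.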
# IL-1B inflam inh: blocks inflammasome-driven IL-1 beta release. THP-1 LPS/ATP IL-1B secretion, AlphaLISA, 16 h; hits give low values. activity change, % at 57.5 µM. hit rate 4.7% among 360,000; in the data active = activity change below about -50%; inconclusive = mostly about -30% to -49%
#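 THP-1 cells pretreated 1 hr with compounds (up to 57.5 uM final), then stimulated with LPS (250 ng/mL final) plus ATP (1.25 mM final); secreted IL-1B measured by AlphaLISA after 16 hr, decreased signal indicating inhibition.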
# 12-LOX inh: blocks human arachidonate 12S-lipoxygenase | hit rate 1.1% among 580,000 | Potency, µM (top dose mostly 108 µM), inactives show top-dose activity change, negative = inhibition, hits mostly inhibitors | purified 12hLO, xylenol orange hydroperoxide absorbance; note: potency is the fitted concentration of half-maximal effect
# Target sequence (P18054 whole entry, looked up): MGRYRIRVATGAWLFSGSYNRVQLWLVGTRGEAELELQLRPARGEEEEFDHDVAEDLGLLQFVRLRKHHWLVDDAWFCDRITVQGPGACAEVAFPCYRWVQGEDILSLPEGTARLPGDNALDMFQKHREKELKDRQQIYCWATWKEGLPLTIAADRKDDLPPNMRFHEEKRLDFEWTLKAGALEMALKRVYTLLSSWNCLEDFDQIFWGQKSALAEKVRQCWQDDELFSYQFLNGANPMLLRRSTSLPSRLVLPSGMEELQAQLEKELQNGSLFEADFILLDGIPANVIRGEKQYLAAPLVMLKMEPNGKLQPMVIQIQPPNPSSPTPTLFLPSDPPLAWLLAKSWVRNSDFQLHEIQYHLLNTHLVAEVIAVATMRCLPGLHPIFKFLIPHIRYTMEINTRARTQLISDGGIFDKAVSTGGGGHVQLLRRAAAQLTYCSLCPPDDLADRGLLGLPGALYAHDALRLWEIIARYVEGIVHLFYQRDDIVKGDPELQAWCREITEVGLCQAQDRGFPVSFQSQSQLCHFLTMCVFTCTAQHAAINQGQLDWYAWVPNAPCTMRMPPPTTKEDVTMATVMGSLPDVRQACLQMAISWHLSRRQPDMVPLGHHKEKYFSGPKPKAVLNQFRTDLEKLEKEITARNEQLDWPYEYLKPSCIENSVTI
#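 Purified human 12hLO at 150 nM in 25 mM Hepes, 0.01% Triton X-100, pH 7.0, preincubated 15 min at room temperature with compound. Reaction started with 40 uM arachidonic acid, 30 min at room temperature. Hydroperoxide measured by Fe-xylenol orange, 573/405 nm absorbance ratio.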
# * hit, by the source's call; i = inactive; u = inconclusive; x = not tested or not shown; [ ] = dose if it differs, or a comment. The entries come from a sample that favours hits as a whole. Unless noted, calls come from the whole dose curve; as a rule, active = well fitted curve in the direction sought with a large enough effect; inconclusive = small, poorly fitted or top-dose-only effect, or another doubt; inactive = no such curve, though single readings can be large; an effect the other way counts as inactive or inconclusive. Unless noted, % is set by controls: 0 for no effect and ±100 for the full control effect.
SMILES,HT1080NT lethal,DT40 TDP1 CPT,HT1080 IDH1KD tx,DT40 TDP1 no CPT,IL-1B inflam inh,12-LOX inh
CCOc1ccc(S(=O)(=O)N2CCN(C(=O)Cc3ccc(S(=O)(=O)N4CCOCC4)s3)CC2)cc1,-8%,u,0%,23µM*,-13,-1%
Cc1cccc(NC(=O)c2ccc3c(c2)OCCO3)c1,u,-25%,-24%,u,1,-13%
COc1ccc(-c2csc(C(C)(O)c3cccc(F)c3)n2)cc1OC (stereo not drawn),-7%,23µM*,-19%,15µM*,-9,u
COc1ccc(OC)c(S(=O)(=O)N(C)CC(=O)N2CCN(c3cccc(Cl)c3)CC2)c1,-13%,u,-1%,18µM*,2,0%
Cc1c(C(=O)OCCOc2ccccc2)[nH]c2c1C(=O)CC(c1ccccc1)C2 (stereo not drawn),x,0.23µM*,x,0.15µM*,x,2%
Cc1ccccc1C(=O)Nc1ccc(S(=O)(=O)N2CCC(c3nc4ccccc4s3)CC2)cc1,x,13µM*,x,21µM*,x,-22%
COc1cc(N/N=C/c2ccccc2O)ncn1,u,1.6µM*,u,1.5µM*,43,u
Cc1cc(C)c(C(=O)Oc2c(C)cccc2C)c(C)c1,x,x,x,x,x,1%
Cc1nnn(-c2nonc2N)c1C(=O)N/N=C/c1ccccc1O,6.5µM*,4.1µM*,8.2µM*,4.6µM*,31,0%
Cc1ccccc1C(=O)O/N=C(\N)Cc1cccs1,u,u,18µM*,-22%,-61*,i
Cc1ncc(C(O)c2ccccc2)n1Cc1ccccc1 (stereo not drawn),-6%,u,-2%,23µM*,15,0%
Cn1nnnc1SC1=CS(=O)(=O)c2ccccc21,x,x,x,x,x,-10%
Cc1ccc(NC(=O)CN(C)C(=O)C(C)N(C)Cc2ccccc2F)cc1 (stereo not drawn),x,x,x,x,x,-6%
CCOc1ccccc1C1CC(=O)Nc2cc(OC)c(OC)c(OC)c21 (stereo not drawn),8%,u,13%,u,5,-1%
CC(=O)N1CCC(Oc2ccccc2)C1 (stereo not drawn),x,x,x,x,x,-5%
CCN(c1ccccc1)S(=O)(=O)c1ccc(OC)c(NC(=O)CN2C(=O)NC(C)(C)C2=O)c1,1%,-14%,8%,-1%,-5,161%
CCOc1ccccc1NC(=S)N1CCN(c2nc(-c3cccc(OC)c3)cs2)CC1,-7%,-17%,-5%,u,-6,-27%
CCN(CC)C(=O)c1ccc2c(=O)n(Cc3cccc(Br)c3)c(=S)[nH]c2c1,-16%,23µM*,-2%,15µM*,-4,-2%
COc1cccc(OCC(O)CN2CCN(C(c3ccccc3)c3ccccc3)CC2)c1 (stereo not drawn),-10%,u,-12%,13µM*,-7,u
CC(=O)c1ccc(NS(=O)(=O)c2ccc3[nH]c4c(c3c2)CCCC4)cc1,x,-4%,x,-26%,x,u
O=C(c1cccc2c1NCCC2)N1CCn2nc(C(O)C3CC3)cc2C1 (stereo not drawn),x,x,x,x,x,36%
CCCCN1C(=O)Cc2c1nc(N)c1c(N)nc(N(CCC)CCC)c(C#N)c21,-4%,-15%,1%,-9%,30,u
O=C(CSc1nnc2ccc(-c3ccccn3)nn12)N1CCN(c2ccccc2)CC1,x,x,x,x,x,-21%
CCC(C)(C)C1CCc2[nH]nc(C(=O)NN)c2C1 (stereo not drawn),-15%,-22%,u,u,-18,-1%
C/C=C/C(=O)N1c2ccc(C)cc2C(C)=CC1(C)C,-2%,u,0%,u,25,-4%
SMILES,HT1080NT lethal,DT40 TDP1 CPT,HT1080 IDH1KD tx,DT40 TDP1 no CPT,IL-1B inflam inh,12-LOX inh
CN(Cc1nc2ccccc2c(=O)[nH]1)Cc1nc2ccsc2c(=O)[nH]1,0%,0.52µM*,2%,0.92µM*,30,14%
O=C1Nc2ccccc2OCC12CCN(CC1CCCCC1)CC2,x,x,x,x,x,47%[176 µM]
Cc1nc(NCCc2nccc(-c3ccccc3)n2)cc(C2CC(O)C2)n1 (stereo not drawn),x,x,x,x,x,61%
COc1ccc(S(=O)(=O)N2CCOC23CCN(S(=O)(=O)c2cc(C)ccc2C)CC3)cc1,-2%,21µM*,5%,u,-1,-13%
CC(=O)Nc1ccc(SC2CCCCC2=O)cc1 (stereo not drawn),x,x,x,x,x,3%
Cc1cccc(NNC(=S)Nc2ccccc2)c1,-16%,4.1µM*,-20%,2.6µM*,-30,u
CCOC(=O)/C=C/C(=O)Nc1cccc([N+](=O)[O-])c1,u,1.6µM*,-26%,4.1µM*,-65*,x
CCOc1ccccc1NC(=O)c1c2c(nc3ccccc13)C(=O)N(C1CCCCC1)C2,x,6.5µM*,x,5.8µM*,x,-18%
O=C(Nc1cccc(C(F)(F)F)c1)c1csc(-c2ccncc2)n1,-6%,-10%,-4%,u,u,-12%
O=C(Nc1ccc(-c2ccco2)cc1)C1CCCN(Cc2ccco2)C1 (stereo not drawn),-13%,u,1%,u,-13,-13%
CN(C)C[C@@H]1CN(Cc2ccccc2)C[C@H]1NC(=O)CCn1cccn1,x,x,x,x,x,12%
O=c1ccc2nc3ccccc3sc-2c1,u,0.65µM*,u,1.5µM*,-102*,u
COC(=O)Cn1c(=O)c2c(nc(-n3nc(C)cc3C)n2Cc2ccc(F)cc2)n(C)c1=O,x,x,x,x,x,21%
C#Cc1cccc(Nc2nc(NCCOC)nc3ccsc23)c1,u,16µM*,u,21µM*,-8,-52%
Cc1cccc(OC[C@H]2C[C@@H](NCc3cccc4c3OCO4)[C@H](O)[C@@H]2O)n1,x,x,x,x,x,20µM*
CCn1c(SCC(=O)c2ccc([N+](=O)[O-])cc2)nnc1-c1ccc(Cl)cc1,x,x,x,x,x,0%
O=C(NCCC1=CCCCC1)c1c(O)nc2ccccn2c1=O,u,12µM*,-25%,15µM*,57,0%
